The text below walks through data of PubChem BioAssay (NCATS).

Several values for one entry are separate records, joined by “and”; a condition that tells them apart may be missing. Identical values can stand only once. Results filed as inconclusive are left out. Activity calls are given as the source filed them. The call rests on the fitted dose curve; in most records, active means well fitted cell-killing curve with a large enough effect; inconclusive means small, poorly fitted or top-dose-only effect; inactive means flat fitted curve, though single readings scatter.
Potency means the concentration at half of the fitted maximal effect.

This assay is described as follows: qHTS of pediatric cancer cell lines to identify multiple opportunities for drug repurposing: Confirmatory screen for A673 cells (AID 1347110).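 Further: cells exposed to compound for 48 h before the viability read; nearly all actives have a fitted effect of over 65% in size.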 The following applies: A673 Ewing sarcoma cell viability; series mostly up to 45.9 µM. The source says:
Drug repurposing or repositioning has been offered as a strategy for drug development in oncology programs. This approach has special potential for childhood cancers and other rare or orphan diseases, where the expected return on new drug development has been a disincentive to pharmaceuticals.
In this project we exploit the poly-pharmacology of drugs to discover new indications via phenotypic screening of a panel of 19 well-characterized cell lines derived from solid tumors seen in children and adolescents. The goal is to identify approved drugs with previously unrecognized anticancer properties that has the potential to reveal new mechanisms and biological processes involved in carcinogenesis or drug resistance. We employed a titration-based paradigm (quantitative high-throughput screening or qHTS), where all compounds were tested at multiple concentrations for their effect on cell viability. Concentration-response curves (CRCs) were derived directly from the primary screen, and both potency and efficacy values were used to identify compounds with robust bioactivity profiles. We screened the NIH Chemical Genomics Center (NCGC) Pharmaceutical Collection (NPC) and Mechanism Interrogation Plate (MIPE) small molecule collections of approved and investigational compounds against these cell lines; and measured metabolically active cells after 48 hours of compound treatment as a proxy for cell viability.
Assay Submitter: Nathalia J. Martinez, National Center for Advancing Translational Sciences, National Institutes of Health, Rockville, MD, USA; email: natalia.martinez@nih.gov.
[1] Shen, M et al. Quantitative high-throughput phenotypic screening of pediatric cancer cell lines identifies multiple opportunities for drug repurposing. Oncotarget 2017 Dec 19;9(4):4758-4772. PMID 29435139.
The cells were obtained from University of North Carolina (UNC), Pediatric Preclinical Testing Program (PPT), and Coriell Institute (CI).
qHTS cell viability assay:
Cells were assayed in growth media at a density of 500-1,000 cells/well. Five microliters of cells were dispensed into 1,536-well, white, solid-bottom, TC-treated plates (Greiner Bio One) using a multidrop dispenser and incubated at 37 degrees C, 5% CO2, under a humidified atmosphere for 5 hours. Twenty-three nanoliters of compounds and controls (neutral control DMSO or positive control bortezomib at final concentration of 2.3 uM) were subsequently transferred by Kalypsys pintool. For primary screens, the MIPE collection was tested at 11-point dilutions (final concentrations range from 0.78 nM to 46 µM) and the NPC collection at 8-point dilutions (final concentrations range from 0.59 nM to 46 µM). Compounds tested in follow-up screens were assayed at 11-point dilutions. Cells were incubated for 48 hours, followed by addition of 3 uL of CellTiter-Glo (Promega). After a 15min incubation at room temperature, samples were analyzed for luminescence intensity using a ViewLux High-throughput CCD imager equipped with clear filters.
`CN(C)c1ccc(C(=C2C=CC(=[N+](C)C)C=C2)c2ccc(N(C)C)cc2)cc1`: the Potency is 1.47 µM (active).

As for `Nc1nc(=S)c2[nH]cnc2[nH]1`, the Potency is 2.61 µM (active) and 1.65 µM (active).

For `CS(=O)(=O)c1ccc([C@@H](O)[C@@H](CO)NC(=O)C(Cl)Cl)cc1`, the Potency result is “inactive”.

As to `CC(C)C[C@H](NC(=O)[C@H](CCc1ccccc1)NC(=O)CN1CCOCC1)C(=O)N[C@@H](Cc1ccccc1)C(=O)N[C@@H](CC(C)C)C(=O)[C@@]1(C)CO1`, the Potency was 0.0522 µM (active).

Take `COc1ccc(C(=O)CC(=O)c2ccc(C(C)(C)C)cc2)cc1`: the Potency entry was “inactive”.

On to `COC(=O)Nc1nc2ccc(C(=O)c3ccccc3)cc2[nH]1`, for which the Potency was 1.04 µM (active).

With `CN1CCCC(n2nc(Cc3ccc(Cl)cc3)c3ccccc3c2=O)CC1` (stereo not given), the Potency is 9.27 µM (active).

For the compound `CNNCc1ccc(C(=O)NC(C)C)cc1`, the Potency was 10.4 µM (active).

For the compound `CNCC[C@H](Oc1cccc2ccccc12)c1cccs1`, the Potency is 14.7 µM (active).

Consider `CCOC(=O)[C@H](CCc1ccccc1)N[C@H]1CS[C@H](c2cccs2)CN(CC(=O)O)C1=O`, for which the Potency was 10.4 µM (active).

Consider `CCc1c2c(nc3ccc(OC(=O)N4CCC(N5CCCCC5)CC4)cc13)-c1cc3c(c(=O)n1C2)COC(=O)[C@]3(O)CC`, for which the Potency was 1.17 µM (active).

Consider `Oc1c(Cl)cc(Cl)c2cccnc12`, for which the Potency is 8.27 µM (active).

As for `Nc1nc(N)c2nc(CNc3ccc(C(=O)NC(CCC(=O)O)C(=O)O)cc3)cnc2n1` (stereo not given), the Potency was 1.04 µM (active).

In the case of `C[C@@H]1C[C@H]2[C@@H]3CCC4=CC(=O)C=C[C@]4(C)[C@@]3(Cl)[C@@H](O)C[C@]2(C)[C@@]1(OC(=O)c1ccco1)C(=O)CCl`, the Potency is 2.61 µM (active).

Regarding `CCC(=O)O[C@]1(C(=O)SCF)[C@H](C)C[C@H]2[C@@H]3C[C@H](F)C4=CC(=O)C=C[C@]4(C)[C@@]3(F)[C@@H](O)C[C@@]21C`, the Potency is 1.04 µM (active).

As to `Nc1[nH]c(=O)ncc1F`, the Potency entry was “inactive”.

Regarding `CC1CC2C3CCC4=CC(=O)C=C[C@]4(C)[C@@]3(F)[C@@H](O)C[C@]2(C)[C@@]1(O)C(=O)CO` (stereo not given in full), the Potency is 2.93 µM (active).

Regarding `Nc1nc(F)nc2c1ncn2[C@@H]1O[C@H](CO)[C@@H](O)[C@@H]1O`, the Potency is 1.85 µM (active).

Consider `CC(C)NCC(O)c1ccc(NS(C)(=O)=O)cc1` (stereo not given), for which the Potency entry was “inactive”.

As to `COc1cc([C@@H]2c3cc4c(cc3[C@H](O)[C@H]3COC(=O)[C@H]23)OCO4)cc(OC)c1OC`, the Potency was 0.104 µM (active).

In the case of `O=S(=O)(O)CCS`, the Potency result is “inactive”.

On to `CCC(=O)O[C@]1(C(=O)CCl)[C@@H](C)C[C@H]2[C@@H]3CCC4=CC(=O)C=C[C@]4(C)[C@@]3(F)[C@@H](O)C[C@@]21C`, for which the Potency was 20.8 µM (active).

Take `COc1cc(NCc2ccc3nc(N)nc(N)c3c2C)cc(OC)c1OC`: the Potency is 3.29 µM (active).

In the case of `CC(C)(C#N)c1cc(Cn2cncn2)cc(C(C)(C)C#N)c1`, the Potency entry is “inactive”.

`CCCCOc1ccc(CC(=O)NO)cc1`: the Potency result was “inactive”.

Regarding `O=NN(CCCl)C(=O)NC1CCCCC1`, the Potency result is “inactive”.

Turning to `CC(C)(C)C(=O)OCOP(=O)(COCCn1cnc2c(N)ncnc21)OCOC(=O)C(C)(C)C`, the Potency is 4.65 µM (active).

For the compound `COC(=O)Nc1nc2ccc(S(=O)c3ccccc3)cc2[nH]1` (stereo not given), the Potency is 1.17 µM (active).

For the compound `CNC(=O)c1cc(Oc2ccc(NC(=O)Nc3ccc(Cl)c(C(F)(F)F)c3)cc2)ccn1`, the Potency was 23.3 µM (active).

With `COc1nc(N)nc2c1ncn2[C@@H]1O[C@H](CO)[C@@H](O)[C@@H]1O`, the Potency was 1.85 µM (active).

As for `COc1cc2nc(N3CCCN(C)CC3)nc(NC3CCN(Cc4ccccc4)CC3)c2cc1OC`, the Potency was 7.37 µM (active).

Regarding `Cn1nnc2c(C(N)=O)ncn2c1=O`, the Potency entry was “inactive”.

`CO[C@@]12[C@H](COC(N)=O)C3=C(C(=O)C(C)=C(N)C3=O)N1C[C@@H]1N[C@@H]12`: the Potency was 3.69 µM (active).

`COc1ccc(-c2ccc3cc(C(=O)O)ccc3c2)cc1C12CC3CC(CC(C3)C1)C2`: the Potency was 5.85 µM (active).

Turning to `CNS(=O)(=O)CCc1ccc2[nH]cc(C3CCN(C)CC3)c2c1`, the Potency is 3.69 µM (active).

`Cc1cccc(N(C)C(=S)Oc2ccc3ccccc3c2)c1`: the Potency result is “inactive”.

`NC(=O)c1cccnc1`: the Potency was 13.1 µM (active).

In the case of `Nc1nc(N)nc(-c2cc(Cl)ccc2Cl)n1`, the Potency is 26.9 µM (active).

With `COC(=O)Nc1nc2ccc(Sc3ccccc3)cc2[nH]1`, the Potency was 1.17 µM (active).

With `C[C@@H](CN1CC(=O)NC(=O)C1)N1CC(=O)NC(=O)C1`, the Potency result is “inactive”.
